Compound activity (PubChem)
Tcruzi prolif = T. cruzi intracellular proliferation inhibitors, primary screen, cell-based, beta-gal Tulahuen parasites, NIH3T3 host, luminescence. T. cruzi beta-gal in NIH3T3, GalScreen luminescence, 90 h. 5.9% of 77,000 active. inhibition, % at 8.34 µM;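 active = mean inhibition above about 93%, with at least 55% of replicates each passing it, limit read from the data, passing the limit was not always enough; inconclusive = only one of those two conditions holds; inactive = neither condition holds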
C diff growth = C. difficile growth inhibitors, primary screen, HTS; Clostridium difficile clinical isolate growth, OD600, 24 h; stronger effect = lower value; growth activity, negative = inhibition, % at 16 µg/mL (by protocol); 0.25% of 86,000 active; AID 1259249, 2017;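 active = mean growth activity at or below -80% and every replicate also at or below -80%; inconclusive = mean at or below -80% but some replicate above -80%; inactive = mean growth activity above -80%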;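 note: 0% = DMSO wells and -100% = levofloxacin 16 µg/mL wells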
Pf Dd2 growth = P. falciparum Dd2 growth inhibitors, primary screen, SYBR Green fluorescence, single dose replicates. activity change, % at 10 µM. 2.3% of 94,000 active. AID 1159554, 2015. 72 h; stronger effect = lower value; in the data active = activity change below about -80%; inconclusive = no clear call, values can overlap the other calls
* marks the source's active call; other numbers are inactive results; ! = not active in a repeat. Sampled rows, rich in hits. Any-hit rate of the full collection: about 6.7%.

How did C[C@H](CO)N1C[C@H](C)[C@H](CN(C)C(=O)Nc2ccccc2)Oc2ncc(C#CC3CCCC3)cc2C1=O do in these assays?
Tcruzi prolif: 60.9; C diff growth: -4.8; Pf Dd2 growth: -33.9

What do the screens show for `COc1ccccc1NC(=O)N1CCCCN2[C@H](C1)[C@@H](c1ccc(-c3cccc(F)c3)cc1)[C@@H]2CO`?
Tcruzi prolif: 58.8; C diff growth: 24.6; Pf Dd2 growth: -57.9

How did CCNC(=O)C[C@H]1C=C[C@H](NC(=O)NC2CCCCC2)[C@H](CO)O1 do in these assays?
C diff growth: 3.0; Pf Dd2 growth: 6.5

What do the screens show for `CCCN(C)C[C@@H]1Oc2ncc(-c3cccc(C#N)c3)cc2C(=O)N([C@@H](C)CO)C[C@H]1C`?
Tcruzi prolif: 31.0; C diff growth: -2.2; Pf Dd2 growth: -71.8

What do the screens show for `COc1cccc(C#Cc2cnc3c(c2)C(=O)N([C@H](C)CO)C[C@H](C)[C@@H](CN(C)C(C)=O)O3)c1`?
Tcruzi prolif: -7.2; C diff growth: -5.4; Pf Dd2 growth: -26.0

What do the screens show for `CO[C@@H]1CN(C)C(=O)c2cc(NC(C)=O)ccc2OC[C@@H](C)N(CCC(F)(F)F)C[C@H]1C`?
Tcruzi prolif: -29.8; Pf Dd2 growth: -0.7

What do the screens show for `C[C@@H]1CN([C@@H](C)CO)S(=O)(=O)c2ccc(C3=CCCCC3)cc2O[C@@H]1CN(C)Cc1cncnc1`?
Tcruzi prolif: 44.6; C diff growth: -8.2; Pf Dd2 growth: 29.2

Results for Cc1noc(C)c1S(=O)(=O)N(C)C[C@H]1OCc2ccccc2-c2c(n(C)c3ccccc23)C(=O)N([C@@H](C)CO)C[C@H]1C ?
Tcruzi prolif: 84.3; C diff growth: 2.0; Pf Dd2 growth: -88.7*

What do the screens show for `Cc1ccc(S(=O)(=O)N(C)C[C@@H]2OCCCC[C@H](C)Oc3ccc(NC(=O)C4CCCCC4)cc3C(=O)N([C@H](C)CO)C[C@H]2C)cc1`?
Tcruzi prolif: 82.2; Pf Dd2 growth: -85.6*

How did C[C@H]1CCCCO[C@@H](CN(C)C(=O)C2CCCCC2)[C@@H](C)CN([C@@H](C)CO)C(=O)c2cc(NC(=O)Nc3ccccc3)ccc2O1 do in these assays?
Tcruzi prolif: 65.4; C diff growth: -16.4; Pf Dd2 growth: -88.1*

What do the screens show for `COCCNC(=O)C[C@H]1CC[C@@H]2[C@@H](COc3ccc(NC(=O)Nc4ccccc4)cc3C(=O)N2C)O1`?
Tcruzi prolif: 30.2; C diff growth: -11.3; Pf Dd2 growth: -13.2

Results for CC(=O)N(C)C[C@H]1OCc2ccccc2-c2c(n(C)c3ccccc23)C(=O)N([C@@H](C)CO)C[C@H]1C ?
Tcruzi prolif: -24.4; Pf Dd2 growth: 31.9

How did CC=Cc1ccc2n(c1=O)C[C@@H]1[C@@H](CO)[C@H](C(=O)NCC(F)(F)F)[C@H]2N1C(=O)CC (mixture of isomers) do in these assays?
Tcruzi prolif: 64.4; C diff growth: -0.1; Pf Dd2 growth: 2.9

Results for COc1ccc(NC(=O)N(C)C[C@@H]2OCCCC[C@@H](C)Oc3ccc(NC(=O)Nc4ccccc4)cc3C(=O)N([C@H](C)CO)C[C@H]2C)cc1 ?
Tcruzi prolif: 27.7; C diff growth: 8.0; Pf Dd2 growth: -6.4

What do the screens show for `C[C@H](CO)N1C[C@H](C)[C@H](CN(C)S(=O)(=O)c2ccc(F)cc2)OCc2ccccc2-c2c(n(C)c3ccccc23)C1=O`?
Tcruzi prolif: 83.9; Pf Dd2 growth: -87.4*

How did COc1ccc(NC(=O)Nc2ccc3c(c2)C(=O)N([C@@H](C)CO)C[C@H](C)[C@@H](CN(C)Cc2ccc(C(F)(F)F)cc2)OCCCC[C@@H](C)O3)cc1 do in these assays?
Tcruzi prolif: 66.2; C diff growth: 5.3; Pf Dd2 growth: -90.5*

How did CCCNC(=O)N1[C@H](C#N)[C@H](c2ccccc2)[C@H]1CO do in these assays?
Tcruzi prolif: 37.2; C diff growth: -9.9; Pf Dd2 growth: -39.2

Results for CO[C@H]1CN(C)C(=O)c2cc(NC(C)=O)ccc2OC[C@H](C)N(C(=O)c2ccncc2)C[C@H]1C ?
Tcruzi prolif: 21.1; C diff growth: -2.4; Pf Dd2 growth: -10.4

What do the screens show for `C[C@H]1CCCCO[C@H](CN(C)Cc2ccccc2)[C@@H](C)CN([C@@H](C)CO)C(=O)c2cc(NS(=O)(=O)c3ccc(F)cc3)ccc2O1`?
Tcruzi prolif: -41.9; C diff growth: 10.7; Pf Dd2 growth: -44.3

How did C[C@H](CO)N1C[C@H](C)[C@H](CN(C)Cc2ccc(Cl)c(Cl)c2)Oc2ccc(NS(=O)(=O)c3ccc(F)cc3)cc2C1=O do in these assays?
Tcruzi prolif: 26.9; C diff growth: 8.7; Pf Dd2 growth: 17.4

Results for C[C@H](CO)N1C[C@H](C)[C@H](CN(C)S(=O)(=O)c2ccc(C(F)(F)F)cc2)OCc2ccccc2-c2ccccc2C1=O ?
Tcruzi prolif: 92.6; C diff growth: 4.7; Pf Dd2 growth: -85.0*

How did C[C@@H]1CN([C@H](C)CO)C(=O)c2cc(N(C)C)ccc2O[C@@H](C)CCCCO[C@H]1CN(C)S(C)(=O)=O do in these assays?
Tcruzi prolif: 21.9; C diff growth: -0.9; Pf Dd2 growth: -23.9

What do the screens show for `C[C@@H]1CCCCO[C@H](CN(C)C(=O)Nc2cccc3ccccc23)[C@@H](C)CN([C@@H](C)CO)C(=O)c2cc(NS(=O)(=O)c3ccccc3)ccc2O1`?
C diff growth: -22.8; Pf Dd2 growth: -87.8*

What do the screens show for `C[C@@H]1CN([C@@H](C)CO)C(=O)c2cc(NS(=O)(=O)c3cccs3)ccc2O[C@@H]1CN(C)Cc1ccc(Oc2ccccc2)cc1`?
Tcruzi prolif: 56.4; Pf Dd2 growth: 10.2

What do the screens show for `COc1ccccc1-c1cccc(-c2nc(C(=O)Nc3nccs3)cc3c2[C@H](CCO)N(C(C)=O)C3)c1`?
C diff growth: -6.9; Pf Dd2 growth: -95.4*

What do the screens show for `COc1ccc2c3c([nH]c2c1)[C@H](CO)N(C(=O)c1cccc(F)c1)CC31CCN(C(=O)CC2CC2)CC1`?
C diff growth: -10.2; Pf Dd2 growth: -82.3*

What do the screens show for `COc1ccccc1-c1ccc([C@H]2[C@@H](CO)N3CCCCN(C(=O)c4cccnc4)C[C@@H]23)cc1`?
Tcruzi prolif: 88.4; C diff growth: -1.5; Pf Dd2 growth: 4.6

Results for O=C(NC1CCCC1)N1CCCCN2[C@H](CO)[C@@H](c3ccc(-c4ccccc4)cc3)[C@H]2C1 ?
Tcruzi prolif: 61.2; C diff growth: -15.2; Pf Dd2 growth: 0.9

How did C[C@H](CO)N1C[C@H](C)[C@H](CN(C)S(=O)(=O)c2ccc(F)cc2)Oc2c(NC(=O)CCCCCC(=O)Nc3ccccc3N)cccc2C1=O do in these assays?
C diff growth: -8.2; Pf Dd2 growth: -83.3*

What do the screens show for `C[C@@H]1CN([C@H](C)CO)C(=O)c2ccccc2-c2ccccc2CO[C@@H]1CN(C)Cc1ccc(C(F)(F)F)cc1`?
C diff growth: -4.1; Pf Dd2 growth: -87.0*

What do the screens show for `COc1ccc(S(=O)(=O)Nc2ccc3c(c2)C(=O)N([C@@H](C)CO)C[C@@H](C)[C@@H](CN(C)S(=O)(=O)c2ccc(Cl)cc2)OCCCC[C@@H](C)O3)cc1`?
Tcruzi prolif: 83.8; C diff growth: -4.4; Pf Dd2 growth: -42.6
